In the library only some 19% were active in any assay of this set; here they are far more common.
Pf growth 96h – P. falciparum growth inhibition at 96 hours. P. falciparum luciferase reporter growth, 96 h. Potency, µM (highest dose often 28.7 µM), actives largely listed as inhibitors. actives 6.9% (n = 320,000). AID 504834
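P. falciparum expressing integrated firefly luciferase grown in erythrocytes (2% hematocrit, 0.05% parasitemia final) with compounds for 96 hours at 37 C, 5% CO2. Growth inhibition read as loss of luminescence after adding luciferase detection reagent.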
Shiga toxin inh – Shiga toxin inhibition; inhibition, % at 38.7 µM; Vero cells, Shiga toxin protein synthesis inhibition reporter; actives 9.2% (n = 290,000); in the data active = inhibition mostly above about 28%, no sharp cut-off; inactive = mostly below about 43%
CHX counter – counter-screen for Shiga toxin inhibitors: cycloheximide protein synthesis inhibition; cell reporter, cycloheximide protein synthesis inhibition counterscreen; max response, %; actives 12% (n = 300,000); in the data active = max response mostly above about 13%, no sharp cut-off; inactive = mostly below about 14%; note: read at 38.3 µM for the half of the compounds with a filed dose
SARS PLpro yeast – blocks SARS-CoV papain-like protease in a yeast assay; S. cerevisiae expressing SARS-CoV PLpro, growth rescue; Potency, µM (top dose mostly 32.9 µM), hits mostly activators; actives 0.19% (n = 330,000); AID 485353; calls by dose curve; note: nearly all actives have a fitted effect of over 55% in size
Pf growth 48h – inhibits P. falciparum growth in the first generation, 48 h; P. falciparum luciferase growth in erythrocytes, 48 h; Potency, µM (highest dose often 28.7 µM), most hits filed as inhibitors; actives 5.9% (n = 310,000)
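First compound was added to culture medium, then infected red cells at 0.1% parasitemia and 2% hematocrit (final). After incubation at 37 C under 5% CO2, luciferase detection reagent was dispensed and light output recorded.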
AMA1 RON2 block – disrupts binding of P. falciparum AMA1 to RON2; AlphaScreen AMA1-biotinylated RON2 peptide binding; actives 0.2% (n = 360,000); Potency, µM (highest dose often 58.2 µM), actives largely listed as inhibitors; AID 720542; note: nearly all actives have a fitted effect of over 45% in size
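AMA1 (3D7) with his tag at 25 nM final met compounds first, then biotinylated RON2 peptide at 25 nM; detection used donor plus acceptor beads, 10 µg/mL apiece, read by AlphaScreen after 30 min at room temperature.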
Large screens that a line does not name were inactive. Unless noted, calls come from the whole dose curve; as a rule, active = well fitted curve in the direction sought with a large enough effect; inconclusive = small, poorly fitted or top-dose-only effect, or another doubt; inactive = no such curve, though single readings can be large; an effect the other way counts as inactive or inconclusive.

Cc1ccc(-n2cc(CN(C)CCc3cn[nH]c3)c(-c3cccc(C)c3)n2)cc1	Pf growth 48h inconclusive
N#Cc1c(N)nc(Sc2ccc(Cl)cc2)c(C#N)c1-c1ccccc1Cl	Pf growth 96h 7.38µM, Pf growth 48h inconclusive
Cc1nc(C#N)c(N/N=C/c2c(F)cccc2Cl)o1	CHX counter 28, SARS PLpro yeast 11µM
COc1ccc(OCc2nnc(SCC(=O)NC3CC3)n2C)cc1	none
CCOc1ccc(CC(=O)Nc2sc(Cc3ccccc3)c(C)c2C(N)=O)cc1OCC	Pf growth 96h 9.28µM, Pf growth 48h inconclusive
Cc1nc(Cl)c(Cl)n1CCOc1ccccc1	Pf growth 96h inconclusive, Pf growth 48h 8.3µM
O=C(N/N=C/c1ccc(Br)o1)/C(=C/c1ccc([N+](=O)[O-])cc1)NC(=O)c1ccccc1	none
COc1cccc(-c2nnc(SCC(=O)N3CC(C)CC(C)C3)o2)c1 (stereo not drawn)	Pf growth 96h inconclusive (no result: Pf growth 48h)
O=c1[nH]c(SCc2ccccc2Cl)nc2c1CCC2	none
CC(=O)NC1=C(Nc2ccc(N(C)C)cc2)C(=O)c2ccccc2C1=O	Pf growth 96h inconclusive, Shiga toxin inh 116.2, CHX counter 45.9, Pf growth 48h inconclusive
CCc1ccc2[nH]c(=O)c(CN(CCCN3CCOCC3)C(=O)Nc3cccc(Cl)c3)cc2c1	Pf growth 48h 5.2µM (no result: Pf growth 96h)
COc1ccc(Nc2n[nH]c(C)c2[N+](=O)[O-])cc1	Shiga toxin inh 100, CHX counter 32
O=C(NC(=S)Nc1ccccc1N1CCCCC1)c1ccc(F)cc1Cl	Pf growth 96h inconclusive, Pf growth 48h 12µM
CCCCOc1ccc2c(C)cc(=O)oc2c1OCCCC	Pf growth 96h inconclusive, Pf growth 48h inconclusive
CCSc1ncc(/C=N/Nc2ccccc2)n1C	Pf growth 96h 2.6µM, Shiga toxin inh 55, CHX counter 29, Pf growth 48h 5.2µM
N/C(=N\OC(=O)CCCc1ccccc1)c1ccc(Br)cc1	none
CN1CCN(c2ccc(Nc3ccnc4cc(Cl)ccc34)cc2)CC1	Pf growth 96h inconclusive, Pf growth 48h 0.026µM
c1ccc(-c2ccccc2OCCCCn2ccnc2)cc1	Pf growth 96h inconclusive, Pf growth 48h 12µM, AMA1 RON2 block inconclusive
COc1cc(NS(=O)(=O)c2ccc(NC(=O)/C=C/C(=O)O)cc2)nc(OC)n1	none
Cc1nnc(SCC(=O)NC(C)(C)C)n1NCc1c(F)cccc1Cl	Pf growth 96h 2.3µM
CCOc1ccc(OCCOCCN2CCOCC2)cc1	none (no result: Pf growth 48h)
C=CCn1c(COc2ccccc2OC)nc2ccccc21	Pf growth 96h inconclusive, CHX counter 8.4, Pf growth 48h inconclusive
CCOC(=O)c1cnn(-c2ccccc2)c1NC(=O)c1ccccc1C	none (no result: SARS PLpro yeast)
COc1nnc(-c2ccc(C)c(S(N)(=O)=O)c2)c2ccccc12	Pf growth 96h 2.9µM (no result: Pf growth 48h)
CC(C)C1C(=O)N(Cc2cn(CC3CCCCC3)nn2)CCS(=O)(=O)N1Cc1ccc(-c2ccc(Cl)cc2)cc1 (stereo not drawn)	none (no result: Pf growth 96h, Shiga toxin inh, CHX counter, SARS PLpro yeast, Pf growth 48h)
COc1cccc(CN2CCN(Cc3cccc4c3OCO4)CC2CCO)c1 (stereo not drawn)	CHX counter 19
COc1ccccc1/C=N/NC(=O)c1ccc(NC(=O)c2cccc([N+](=O)[O-])c2)cc1	Pf growth 48h 5.2µM (no result: AMA1 RON2 block)
O=C(O)/C=C\C(=O)Nc1ccc(N2CCN(c3ccc(Cl)cc3)CC2)cc1	Pf growth 96h inconclusive, Pf growth 48h inconclusive
CCN(CC)C(=O)CCSc1nnc(-c2ccco2)o1	Pf growth 96h inconclusive, CHX counter 29.9
O=C(CSc1nnc(CNC(=O)c2ccco2)o1)Nc1cccc(C(F)(F)F)c1	Pf growth 96h inconclusive
c1ccc2c(SCc3cn4ccccc4n3)nncc2c1	CHX counter 38
COc1ccc(C2CN=NC2C(=O)c2ccccc2)cc1 (stereo not drawn)	Pf growth 96h 9.3µM, Shiga toxin inh 26, CHX counter 21, Pf growth 48h 15µM
Cc1cc(C)nc(N/N=C/c2ccco2)n1	none (no result: Pf growth 96h)
Cc1ccc(CC(=O)NNC(=O)c2cccs2)cc1C	none (no result: Shiga toxin inh, CHX counter)

Source: PubChem BioAssay (National Center for Advancing Translational Sciences (NCATS))
